Test results published in PubChem BioAssay (NCI).
Compounds without any hit were thinned out: in the full panel of roughly 79,000, 15% have a hit. Cut-off read from the data, not from the text of the source: active = growth inhibition above about 70%; inactive = the rest.

Columns and labels:
[1] = NCI Yeast Anticancer Drug Screen. Data for the rad50 strain (AID 155);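 note: 0% = growth of vehicle-only cultures of the same strain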; details: S. cerevisiae rad50 strain growth inhibition; at 50.0 µM; hits give high values
In short: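 Vehicle-treated cultures provide the reference for the growth inhibition reported for compound-exposed, repair-deficient yeast.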

[2] = NCI Yeast Anticancer Drug Screen. Data for the mec2-1 strain (AID 157); details: S. cerevisiae mec2-1 strain, at 50.0 µM, hits give high values
In short: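 Yeast mec2-1 mutant treated with compound. Readout: growth inhibition vs vehicle controls.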

[3] = NCI Yeast Anticancer Drug Screen. Data for the sgs1 mgt1 strain (AID 161);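 note: 0% = growth of cultures given vehicle only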; details: S. cerevisiae sgs1 mgt1 strain, at 50.0 µM, hits give high values
In short: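 Inhibition of yeast growth, normalised to vehicle-treated controls, is reported for a strain bearing genetic alterations in DNA damage repair.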

[4] = NCI Yeast Anticancer Drug Screen. Data for the cln2 rad14 strain (AID 165);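 note: 0% = growth equal to vehicle treated cultures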; details: S. cerevisiae cln2 rad14 strain, at 50.0 µM, hits give high values
In short: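 cln2 rad14 yeast strain; compound exposure; growth inhibition read vs vehicle controls.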

[5] = NCI Yeast Anticancer Drug Screen. Data for the bub3 strain (AID 167); details: S. cerevisiae bub3 mutant strain, at 50.0 µM, hits give high values
In short: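 Mutant yeast screening strain plus compound; vehicle-treated cultures serve as the 0% inhibition reference.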

[6] = NCI Yeast Anticancer Drug Screen. Data for the mlh1 rad18 strain (AID 175); details: S. cerevisiae mlh1 rad18 strain growth inhibition; at 50.0 µM; hits give high values
In short: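 Yeast w/ defined DNA-repair lesions; compound exposure; growth vs vehicle controls → % inhibition.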

Measured: growth inhibition

COC(=O)C(CC(=O)C=[N+]=[N-])NC(=O)C(Cl)Cl (stereo unspecified)
inactive: [1] -2.4% | [2] -8.9% | [3] -4.7% | [4] -15.9% | [5] 9.3% | [6] -8.95%

CCCC1CCCC1C (stereo unspecified)
inactive: [1] 4.3% | [2] 4.25% | [3] 8.45% | [4] 5.4% | [5] 17.4% | [6] -1.85%

FC(F)(F)c1cccc(NC(=S)Nc2ccccc2S)c1
inactive: [1] 24% | [2] 20.2% | [3] 27.4% | [4] 25.6% | [5] 9.95% | [6] 17%

CC(=O)Nc1ccc(S(=O)(=O)O)c(C(F)(F)F)c1
inactive: [1] 17.1% | [2] 21.1% | [3] 12.6% | [4] -8% | [5] 26.5% | [6] 11.4%

CC(=O)Nc1ccc(S(=O)(=O)NNc2nc(N3CCCC3)nc(N3CCCC3)n2)cc1
inactive: [1] 1.7% | [2] -8.1% | [3] -14.4% | [4] 1.8% | [5] -1.25% | [6] 2.15%

CCc1ccc(N=Cc2cc(OC)c(OC)c(OC)c2)cc1
inactive: [1] -4.2% | [2] 16.4% | [3] 29.4% | [4] 4.75% | [5] 14.2% | [6] -6.45%

CN1C=C([N+](=O)[O-])C(N2CCOCC2)C1N1CCOCC1 (stereo unspecified)
inactive: [1] 3.1% | [2] 0.65% | [3] -3.5% | [4] 3.1% | [5] -26.6% | [6] 20.9%

CCCN(CCC)C(=S)S
inactive: [1] 43.1% | [2] 7.95% | [3] 54.1% | [4] 32.7% | [5] 23.2% | [6] 14.4%

O=C1c2ccccc2C(=O)N1CNc1cccc(NCN2C(=O)c3ccccc3C2=O)c1
inactive: [1] -3.9% | [2] -11.7% | [3] -9.75% | [4] 16.1% | [5] 1.2% | [6] -2.15%

C[C@@H]1CC[C@]2(C)C3(C)CC[C@]2(OC3=O)[C@@]12CC(c1ccoc1)OC2=O (stereo partly specified)
inactive: [1] -5.9% | [2] -13.8% | [3] -9.35% | [4] -7.45% | [5] -5.45% | [6] -42.3%

COC(=O)c1ccccc1NC(=O)C1CCCCC1=O (stereo unspecified)
inactive: [1] 1.55% | [2] -1.2% | [3] -0.1% | [4] -21.5% | [5] 12.3% | [6] 0.6%

O=Cc1cc2c(cc1Cl)OCO2
inactive: [1] -3.3% | [2] -8.05% | [3] -13.8% | [4] 14.8% | [5] -8.4% | [6] -2%

C=C(S(=O)(=O)CC)S(=O)(=O)CC
inactive: [1] 28.9% | [2] -7.75% | [3] -3.8% | [4] -53% | [5] -6.5% | [6] 4.4%

CCOC(=O)C1CC2(CCC(=O)O2)C(=O)O1 (stereo unspecified)
inactive: [1] -5.15% | [2] -5.95% | [3] -20.6% | [4] 3.05% | [5] -5.75% | [6] -6.85%

CCOc1ccc(N=Nc2ccc3oc(=O)c(C(=O)Nc4ccc(OC)cc4)cc3c2)cc1
inactive: [1] 11.4% | [2] 5.9% | [3] -17.7% | [4] -22.1% | [5] 0.8% | [6] 11.6%

c1ccc2c(c1)NC(SSC1Nc3ccccc3S1)S2 (stereo unspecified)
inactive: [1] -2.4% | [2] -21.1% | [3] -2.65% | [4] -0.55% | [5] -11.1% | [6] 1.65%

CCCCCCCCn1nnnc1N
inactive: [1] -1.1% | [2] 21% | [3] 1.45% | [4] 0.5% | [5] 20.7% | [6] 8.1%

CCOP(=O)(OCC)/C(C#N)=C/c1cccc([N+](=O)[O-])c1
inactive: [1] -14.2% | [2] 2.5% | [3] -4.85% | [4] 3.85% | [5] -6.55% | [6] 9.25%

CC(C)CCC[C@@H](C)[C@H]1CC[C@H]2C3=CC=C4C[C@H](OC(=O)c5ccccc5)CC[C@]4(C)[C@H]3CC[C@]12C
inactive: [1] 0.4% | [2] 5.5% | [3] 11% | [4] 3.7% | [5] -1.25% | [6] -10.2%

O=[N+]([O-])c1ccc(NC2C(O)OC(CO)C(O)C2O)c([N+](=O)[O-])c1 (stereo unspecified)
inactive: [1] 5.1% | [2] -3.2% | [3] 5.55% | [4] -7.15% | [5] 5.8% | [6] -0.95%

CC(C)(C)c1ccc(-c2nc3ccc([N+](=O)[O-])cc3c(=O)o2)cc1
inactive: [1] 12.1% | [2] 15.8% | [3] 35% | [4] -13.1% | [5] 16.1% | [6] 33.5%

Cc1cc2nc3c(=O)[nH]c(=O)nc-3n(CCN(CCO)CCO)c2cc1Cl
inactive: [1] 58.9% | [2] 7.95% | [3] 48.3% | [4] 14.8% | [5] 1.55% | [6] 17.8%

COC(=O)CCNC(C(=O)O)C(C)(C)SCCC(=O)OC (stereo unspecified)
inactive: [1] -18.6% | [2] -19.1% | [3] -7.9% | [4] 24.5% | [5] 24.5% | [6] -20.4%

O=c1c(Cl)c(N2CCCCC2)cnn1-c1ccccc1
inactive: [1] 20.8% | [2] 14.2% | [3] 16.6% | [4] 7.6% | [5] 14.1% | [6] 19.4%

Cc1nc(N(CCO)CCO)c2sc(=S)n(-c3ccccc3)c2n1
inactive: [1] -35.5% | [2] -16.4% | [3] -43.9% | [4] -13.7% | [5] -14.2% | [6] -45.8%

O=C(O)CCC1COc2ccccc2O1 (stereo unspecified)
inactive: [1] -12.2% | [2] -8.35% | [3] 0.8% | [4] -9.5% | [5] -14% | [6] -9.35%

[N-]=[N+]=CC(=O)c1cc(-c2ccccc2)nc2c(-c3ccccc3)cccc12
inactive: [1] 55.8% | [2] 18.8% | [3] 54% | [4] 31.8% | [5] 62.8% | [6] 59.1%

Cc1cn(CCCn2cnc3c(=O)[nH]cnc32)c(=O)[nH]c1=O
inactive: [1] -13.1% | [2] -22.1% | [3] -16.7% | [4] -3.15% | [5] -21.6% | [6] -3.25%

COC(=O)c1ccc(SCCC(=O)CNc2nc(N)nc(N)c2[N+](=O)[O-])cc1
inactive: [1] 32.1% | [2] -13.3% | [3] 17.6% | [4] 22.3% | [5] -0.2% | [6] 3.15%

CCN(CC)CCNC1=CC(=S)NC(C)(C)C1
inactive: [1] -13.7% | [2] 10.6% | [3] -2.6% | [4] -4.2% | [5] -1.9% | [6] -6.05%

c1ccc(C2=NCCN2)nc1
inactive: [1] 8.1% | [2] 0.9% | [3] -5.7% | [4] -1.15% | [5] 0.65% | [6] 6.55%

S=C1CC(c2ccccc2)Sc2ccccc2N1 (stereo unspecified)
inactive: [1] -1.45% | [2] 1.85% | [3] 13.9% | [4] 1.8% | [5] 30.3% | [6] -25.6%

O=C(Nc1nccs1)c1cc(C2=CC=CC([N+](=O)[O-])C=C2)nc(=S)[nH]1 (stereo unspecified)
inactive: [1] -12.9% | [2] -18.5% | [3] -23.8% | [4] -8.45% | [5] -8.65% | [6] -7.6%

O=C(N/N=C/c1cccc(C(F)(F)F)c1)c1ccncc1
inactive: [1] 12.8% | [2] 6.7% | [3] 11.1% | [4] -15.7% | [5] 8.05% | [6] 5.85%

O=C1CCC(=O)N2C(=O)CCC(=O)N12
inactive: [1] -33.5% | [2] -26.3% | [3] -18.9% | [4] -15.3% | [5] 0.45% | [6] 3.45%

O=C(NO)c1ccc(Cl)cc1Cl
inactive: [1] 57.9% | [2] -0.8% | [3] 37.7% | [4] -11.9% | [5] 18.6% | [6] 43.7%

O=c1[nH]cc(COCC(F)(F)C(F)(F)C(F)(F)C(F)F)c(=O)[nH]1
inactive: [1] -1.35% | [2] -14.9% | [3] -3.7% | [4] 0.5% | [5] -17.5% | [6] 1.2%

N#CC(C#N)=Cn1c(=S)[nH]c2ccc([N+](=O)[O-])cc21
inactive: [1] -13.4% | [2] -19.6% | [3] 2.75% | [4] 20.8% | [5] -9% | [6] -4.55%

Cc1n[nH]c(=O)n1-c1cccnc1
inactive: [1] -0.7% | [2] 1.5% | [3] -9% | [4] -12.3% | [5] 3.55% | [6] 3.6%

COc1ccccc1C(=O)N/N=C/c1ccccc1Cl
inactive: [1] 4.25% | [2] 35.3% | [3] 32.4% | [4] -4.3% | [5] 9.05% | [6] 30.1%

CCCCCCCCCC1=C(C#N)C(=O)OCCN1C
inactive: [1] -12.9% | [2] -2.7% | [3] 0.05% | [4] -22.1% | [5] -11.4% | [6] 3.6%
